Screening results: PubChem BioAssay, several laboratories
PostGolgi ctrl: yeast control strain growth, post-Golgi counter-screen; AID 738; inhibition, % at 10 µM; 5% of 98,000 active; efflux-deficient yeast background strain, growth absorbance A615, 16 h
CYP2C9 activ: increases human cytochrome P450 2C9 activity; 1.4% of 96,000 active; recombinant CYP2C9, luciferin-H conversion, luminescence; active compounds read high; factor 1 = untreated enzyme, 0 = blocked; P11712; AID 1024; activation factor at 5 µM;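 active means activation factor of 2 or more for CYP2C9 at a 5 µM dose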;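 further: 0 = sulfaphenazole-blocked wells and 1 = vehicle-only wells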
CYP2C19 activ: increases human CYP2C19 enzyme activity | activation factor at 5 µM | recombinant CYP2C19, luciferin-H EGE luminescence; active compounds read high; 0 = fully inhibited enzyme, 1 = untreated enzyme | 96,000 tested, under 10 active | P33261 | AID 1025;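 active means activation factor of at least 2 at 5 µM in the primary screen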;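 further: 0 = wells with 2.5 mM tranylcypromine and 1 = vehicle-only wells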
Target sequence (P33261 whole entry, looked up): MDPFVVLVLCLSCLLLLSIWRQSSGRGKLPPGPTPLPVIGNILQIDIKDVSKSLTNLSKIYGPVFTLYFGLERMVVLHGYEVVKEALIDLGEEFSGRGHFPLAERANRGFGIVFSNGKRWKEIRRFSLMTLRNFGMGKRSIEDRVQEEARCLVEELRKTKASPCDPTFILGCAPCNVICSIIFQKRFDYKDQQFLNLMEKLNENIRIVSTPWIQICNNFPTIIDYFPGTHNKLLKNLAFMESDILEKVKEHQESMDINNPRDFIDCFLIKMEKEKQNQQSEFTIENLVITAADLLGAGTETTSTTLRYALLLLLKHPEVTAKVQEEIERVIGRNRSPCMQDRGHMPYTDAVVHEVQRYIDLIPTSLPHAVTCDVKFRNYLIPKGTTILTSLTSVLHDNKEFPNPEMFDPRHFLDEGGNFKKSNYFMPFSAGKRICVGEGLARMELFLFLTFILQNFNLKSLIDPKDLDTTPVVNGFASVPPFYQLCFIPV
CYP2C19 inh: inhibitors of human CYP2C19; P33261; CYP2C19 Supersomes, luciferin-H EGE luminescence, 30 min; inhibition, % at 5 µM; 21% of 96,000 active;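 active means CYP2C19 inhibition above a set limit at 5 µM in the primary screen, cut at about 50% in these data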;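 further: plate controls were negative control wells for no effect and 2.5 mM tranylcypromine positive control for full effect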
PostGolgi yeast: growth inhibition of a yeast mutant, post-Golgi transport screen. post-Golgi transport phenotypic cell assay. 0.9% of 98,000 active. AID 739. inhibition, % at 10 µM;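 further: yeast cells grown in 1536-well plates; yeast grown about 18 h at 30C before absorbance read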
CYP2C9 inh: inhibitors of human CYP2C9; CYP2C9 Supersomes, luciferin-H conversion, luminescence; inhibition, % at 5 µM; P11712; AID 777; 20% of 96,000 active;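 active means blocking of liver enzyme CYP2C9 beyond about 50% at 5 µM, limit read from the data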
* = called active by the depositor. Only some compounds are listed: those with a hit (about 32% of all), similar ones and a draw of the others. Unless noted, no stated cut-off is given here; in the data, active means inhibition above about 30%; inactive means the rest.

For O=C(CCn1cccc1)Nc1cc(F)ccc1F the results were PostGolgi ctrl 17, CYP2C9 activ 0.9, CYP2C19 activ 0.6, CYP2C19 inh 35, PostGolgi yeast 2 and CYP2C9 inh 12.
For CC(=O)NS(=O)(=O)c1ccc(NC(=S)NC(=O)C(C)C)cc1 the results were PostGolgi ctrl 36*, CYP2C9 activ 1, CYP2C19 activ 1, CYP2C19 inh -3, PostGolgi yeast 0 and CYP2C9 inh 4.
`O=C(NCc1ccco1)c1ccccc1F` gave PostGolgi ctrl 18, CYP2C9 activ 0.9, CYP2C19 activ 1.1, CYP2C19 inh -11, PostGolgi yeast 18 and CYP2C9 inh 8.
For CC(C)NC(=O)NC(=O)COc1cccc2c1OC(C)(C)C2 the results were PostGolgi ctrl 3, CYP2C9 activ 0.7, CYP2C19 activ 0.1, CYP2C19 inh 93*, PostGolgi yeast 6 and CYP2C9 inh 32.
`O=C(NCc1ccco1)c1ccc2c(=O)n(CCC3=CCCCC3)c(=O)[nH]c2c1` gave PostGolgi ctrl -1, CYP2C9 activ 0.6, CYP2C19 activ 0.9, CYP2C19 inh 13, PostGolgi yeast -6 and CYP2C9 inh 43.
For Cc1cc(S(=O)(=O)Nc2cccc(O)c2)c(C)s1 the results were PostGolgi ctrl 6, CYP2C9 activ 0.7, CYP2C19 activ 0.1, CYP2C19 inh 92*, PostGolgi yeast 0 and CYP2C9 inh 30.
Screening CN(C)c1nc(C(=O)Nc2ccccc2)nc(N(C)C)n1 returned PostGolgi ctrl 1, CYP2C9 activ 0.8, CYP2C19 activ 0.8, CYP2C19 inh 18, PostGolgi yeast 5 and CYP2C9 inh 16.
For CCCCOC(=O)Nc1nnc(-c2ccccc2OC)s1 the results were PostGolgi ctrl 13, CYP2C9 activ 4.2*, CYP2C19 activ 0.9, CYP2C19 inh 13, PostGolgi yeast 0 and CYP2C9 inh -323.
For CCCN1C(=O)c2cc(C(=O)O)ccc2C1O (stereo unspecified) the results were PostGolgi ctrl -6, CYP2C9 activ 1, CYP2C19 activ 1.2, CYP2C19 inh -19, PostGolgi yeast -5 and CYP2C9 inh 0.
COc1cc(CN2CCN(S(=O)(=O)c3ccc(NC(C)=O)cc3)CC2)cc(OC)c1O was read as PostGolgi ctrl 6, CYP2C9 activ 0.6, CYP2C19 activ 0.9, CYP2C19 inh 10, PostGolgi yeast 2 and CYP2C9 inh 35.
Cc1cccc(-c2noc(CN(C(=O)CCc3ccccc3)C(C)C)n2)c1 was read as PostGolgi ctrl 28, CYP2C9 activ 1.1, CYP2C19 activ 1, CYP2C19 inh 4, PostGolgi yeast -3 and CYP2C9 inh -14.
Screening O=C(CSc1nnc(-c2ccc(Cl)s2)o1)N1CCOCC1 returned CYP2C9 activ 1.1, CYP2C19 activ 1, CYP2C19 inh -4 and CYP2C9 inh -10.
`CC(CCc1ccccc1)NC(=O)COC(=O)C1=COCCO1` (stereo unspecified) gave PostGolgi ctrl 7, CYP2C9 activ 0.5, CYP2C19 activ 0.4, CYP2C19 inh 56*, PostGolgi yeast 4 and CYP2C9 inh 50*.
For O=c1[nH]c(NCc2ccccc2)nc2c1CCCC2 the results were PostGolgi ctrl 4, CYP2C9 activ 0.7, CYP2C19 activ 0.9, CYP2C19 inh 6, PostGolgi yeast 2 and CYP2C9 inh 26.
For Cc1nn(C)c(C)c1S(=O)(=O)N(CC(=O)N1CCc2ccccc2C1)c1ccc(C(C)C)cc1 the results were PostGolgi ctrl 4, CYP2C9 activ 0.2, CYP2C19 activ 0, CYP2C19 inh 96*, PostGolgi yeast 1 and CYP2C9 inh 81*.
`Cc1ccc2cccc(OC(=O)c3ccc4c(c3)OCCO4)c2n1` gave PostGolgi ctrl 3, CYP2C9 activ 1.1, CYP2C19 activ 0.9, CYP2C19 inh 6, PostGolgi yeast 1 and CYP2C9 inh -9.
Screening CC(Cc1cccs1)NC(=O)Nc1ccc(Cl)cc1 (stereo unspecified) returned PostGolgi ctrl 12, CYP2C9 activ 0.7, CYP2C19 activ 0.3, CYP2C19 inh 68*, PostGolgi yeast 16 and CYP2C9 inh 30.
`CCOC(=O)Nc1ccc(NS(=O)(=O)c2ccc(C)cc2)cc1` gave PostGolgi ctrl 16, CYP2C9 activ 0, CYP2C19 activ 0, CYP2C19 inh 99*, PostGolgi yeast 7 and CYP2C9 inh 96*.
